PubChem BioAssay
Several values for one entry are separate records, joined by “and”; a condition that tells them apart may be missing. Identical values can stand only once. Activity calls are given as the source filed them.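 How the source made its calls, unless noted: active means normalized viability below 100% at a tested concentration; inactive means the rest.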

What was measured:
[1] = stimulators of nuclear beta-catenin in C2C12, primary screen, imaging, WNT3A-conditioned medium, mouse C2C12, NPC library (AID 1117326; in the data active means nuclear beta-catenin stimulation mostly above about 4.2%, no sharp cut-off; inactive means mostly below about 10%); details: stronger effect = higher value
[2] = stimulators of insulin release from INS-1E, primary screen, cell-based, 5 mM glucose, NPC library (AID 1117329;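 active means compound raises insulin release from rat beta cells at 5 mM glucose, no numeric limit stated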); details: rat INS-1E insulin secretion, at 10 µM, stronger effect = higher value
[3] = growth inhibition of GSK3B-pretreated HCT116 cells – cell-based, CellTiter-Glo, 0.2 to 20 µM (AID 1117336;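 active means compounds lowering colon cancer cell viability after pretreatment blocking the GSK3B kinase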); details: HCT116 viability after GSK3B inhibitor, at 20 µM, stronger effect = higher value
[4] = inhibition of endothelial tube formation, primary screen, imaging, VEGF stimulated, CD31 staining, tube area, NPC library (AID 1117340;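 active means compound that reduces growth-factor-driven endothelial tube area in a mixed cell culture, no cutoff stated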); details: VEGF-stimulated ADSC/ECFC co-culture, at 10 µM, stronger effect = higher value
[5] = glucagon-like peptide 1 release enhancers, primary assay, NCI-H716 cell line, NPC library (AID 1117341;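 active means compound raises GLP1 secretion from the human gut endocrine cells, with no numeric limit stated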); details: NCI-H716 cells, at 10 µM, stronger effect = higher value
[6] = HCT116 colon cancer cell growth inhibition, primary screen, CellTiter-Glo luminescence, NPC library (AID 1117342;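 active means compounds that lower survival of HCT116 colon cancer cells in the luminescence readout, no numeric limit stated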); details: at 20 µM (top of the series)
[7] = CellTiter-Glo luminescent readout of SW480 viability loss, NPC library primary (AID 1117343;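 active means compounds that lower viability of the colon cancer cells in the luminescence readout, with no numeric limit stated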); details: CellTiter-Glo luminescence; at 20 µM (top of the series)
[8] = decreased DLD-1 cellular survival, CellTiter-Glo luminescent readout, NPC compound collection, primary HTS (AID 1117346;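 active means compounds that lower survival of DLD-1 colon cancer cells in the luminescence readout, no cutoff given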); details: DLD-1 viability, CellTiter-Glo luminescence; at 20 µM (top of the series)
[9] = target: 6-phosphogluconate dehydrogenase, decarboxylating (Homo sapiens) (UniProt P52209); experiment: 6PGD enzyme inhibitors, primary screen, biochemical, human, recombinant enzyme, NADPH absorbance (AID 1159550;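 active means at least 20% inhibition of 6-phosphogluconate dehydrogenase activity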); details: recombinant 6PGD, NADPH absorbance 341 nm; at 10 µM; stronger effect = higher value
[10] = modulation of C. elegans fzo-1 (AID 1259413; call rule not given here;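 further: fzo-1 mutant C. elegans worms in liquid wells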); details: C. elegans fzo-1 modulator screen, mean read-out; stronger effect = higher value
[11] = differential killing of epithelial or mesenchymal cells, primary screen, imaging, PC-3E GFP, TEM4-18 mCherry, co-culture (AID 1345086;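 active means compounds killing one labelled cell type while sparing the other, by normalised counts and ratio limits, not self-fluorescent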;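 on all read-outs here: cells exposed to compound for 72 h before imaging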;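 on red/green cell ratio (normalised): normalised mesenchymal count divided by normalised epithelial count so high means epithelial killing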); details: imaging cell counts, at 1 µM; for red/green cell ratio (normalised): actives lie on both sides, counts scaled to control wells, 1 = unselective
[12] = survival rescue of mitochondrial mutant cells in low glucose, primary screen, MELAS cybrids, Rieske KO mouse fibroblasts, CellTiter-Glo (AID 1508586;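 active means mean z-score across replicates of 1.96 or higher in either the MELAS or the Rieske mutant cell line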;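 further: z relative to plate mean and SD of compound and empty wells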)
[13] = target: NAD(+) hydrolase SARM1 (Homo sapiens) (UniProt Q6SZW1); experiment: SARM1 TIR NADase inhibitors, cell lysate, NAD-Glo luminescence (AID 1508614;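 active means compound whose remaining NAD level is above about 45 nM, limit read from the data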); details: SAM-TIR HEK293T lysate NADase, at 1 µM, stronger effect = higher value
[14] = target: Mitogen-activated protein kinase 7 (Homo sapiens) (UniProt Q13164); experiment: ERK5 transactivation activators in reporter cells, primary screen, cell-based, HTS (AID 1508626;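 active means luciferase signal above three times the same-plate solvent-only control wells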;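 further: luciferase driven by Gal4-ERK5 fusion binding five Gal4 sites before minimal TATA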); details: HeLa Gal4-ERK5 transactivation, 18 h, at 5 µM, stronger effect = higher value
[15] = test system: F380Y; experiment: modulators of BK channel variants, profiling panel, selectivity assay, cell-based, U2OS BacMam, thallium flux, beta subunits (AID 1259406;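 active means thallium flux through the channel raised or lowered by more than 3 SD from vehicle-only wells, actives on both sides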;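 further: initial slope of Thallos dye fluorescence rise after thallium is added; log ratio against the mean of 0.3% DMSO vehicle wells on the same plate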); details: at 30 µM
[16] = test system: F380Y/beta1; experiment: as above; details: at 30 µM
[17] = test system: F380Y/beta2Delta; experiment: as above; details: at 30 µM
[18] = ovarian cancer cell viability with rucaparib, profiling panel, oncology-focused library, rucaparib conditional (AID 1508598); details: patient-derived ovarian cancer cells, CellTiter-Glo viability, 144 h, stronger effect = lower value
[19] = measured here: epithelial PC-3E GFP cell survival
[20] = measured here: mesenchymal TEM4-18 mCherry cell survival
[21] = MELAS cybrid survival, CellTiter-Glo 48 h, stronger effect = higher value
[22] = Rieske KO mouse fibroblast survival, CellTiter-Glo 72 h

Sequence of Mitogen-activated protein kinase 7 (Homo sapiens) (Q13164 whole entry, looked up, the tested form may be a part): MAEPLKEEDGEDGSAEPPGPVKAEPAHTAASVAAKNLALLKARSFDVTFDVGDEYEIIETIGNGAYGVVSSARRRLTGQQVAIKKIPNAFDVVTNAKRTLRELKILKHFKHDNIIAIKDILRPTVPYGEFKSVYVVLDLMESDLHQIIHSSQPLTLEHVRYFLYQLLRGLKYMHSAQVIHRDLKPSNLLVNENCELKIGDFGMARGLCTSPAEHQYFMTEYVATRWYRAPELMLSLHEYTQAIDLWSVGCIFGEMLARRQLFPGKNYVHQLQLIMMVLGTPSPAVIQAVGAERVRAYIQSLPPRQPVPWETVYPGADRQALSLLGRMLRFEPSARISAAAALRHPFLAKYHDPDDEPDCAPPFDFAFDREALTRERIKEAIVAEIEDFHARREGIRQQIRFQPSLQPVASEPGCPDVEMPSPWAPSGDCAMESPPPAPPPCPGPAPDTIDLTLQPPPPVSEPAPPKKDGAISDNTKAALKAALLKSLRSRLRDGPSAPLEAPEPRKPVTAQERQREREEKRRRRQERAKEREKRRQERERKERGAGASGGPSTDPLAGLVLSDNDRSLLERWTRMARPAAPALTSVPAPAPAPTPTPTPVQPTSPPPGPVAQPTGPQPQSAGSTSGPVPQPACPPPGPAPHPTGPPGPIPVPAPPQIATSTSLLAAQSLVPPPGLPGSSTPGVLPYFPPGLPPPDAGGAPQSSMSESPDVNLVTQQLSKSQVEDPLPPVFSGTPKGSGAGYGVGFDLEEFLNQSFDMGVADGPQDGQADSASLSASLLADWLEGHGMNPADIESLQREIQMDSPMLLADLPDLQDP
Sequence of 6-phosphogluconate dehydrogenase, decarboxylating (Homo sapiens) (P52209 whole entry, looked up): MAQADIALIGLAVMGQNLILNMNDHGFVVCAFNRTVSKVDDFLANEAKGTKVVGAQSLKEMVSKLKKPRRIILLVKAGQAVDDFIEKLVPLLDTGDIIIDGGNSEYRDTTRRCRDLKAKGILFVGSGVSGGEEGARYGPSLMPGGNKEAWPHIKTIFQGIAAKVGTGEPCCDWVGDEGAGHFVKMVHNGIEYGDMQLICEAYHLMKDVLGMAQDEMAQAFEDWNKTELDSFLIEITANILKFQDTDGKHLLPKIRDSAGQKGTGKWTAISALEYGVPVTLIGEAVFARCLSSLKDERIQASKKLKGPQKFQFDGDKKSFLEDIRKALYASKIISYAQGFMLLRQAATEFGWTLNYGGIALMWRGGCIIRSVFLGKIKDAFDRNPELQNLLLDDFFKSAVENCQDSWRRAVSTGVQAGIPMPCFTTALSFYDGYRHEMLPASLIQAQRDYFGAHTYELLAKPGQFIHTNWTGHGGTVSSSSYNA
Sequence of NAD(+) hydrolase SARM1 (Homo sapiens) (Q6SZW1 whole entry, looked up, the tested form may be a part): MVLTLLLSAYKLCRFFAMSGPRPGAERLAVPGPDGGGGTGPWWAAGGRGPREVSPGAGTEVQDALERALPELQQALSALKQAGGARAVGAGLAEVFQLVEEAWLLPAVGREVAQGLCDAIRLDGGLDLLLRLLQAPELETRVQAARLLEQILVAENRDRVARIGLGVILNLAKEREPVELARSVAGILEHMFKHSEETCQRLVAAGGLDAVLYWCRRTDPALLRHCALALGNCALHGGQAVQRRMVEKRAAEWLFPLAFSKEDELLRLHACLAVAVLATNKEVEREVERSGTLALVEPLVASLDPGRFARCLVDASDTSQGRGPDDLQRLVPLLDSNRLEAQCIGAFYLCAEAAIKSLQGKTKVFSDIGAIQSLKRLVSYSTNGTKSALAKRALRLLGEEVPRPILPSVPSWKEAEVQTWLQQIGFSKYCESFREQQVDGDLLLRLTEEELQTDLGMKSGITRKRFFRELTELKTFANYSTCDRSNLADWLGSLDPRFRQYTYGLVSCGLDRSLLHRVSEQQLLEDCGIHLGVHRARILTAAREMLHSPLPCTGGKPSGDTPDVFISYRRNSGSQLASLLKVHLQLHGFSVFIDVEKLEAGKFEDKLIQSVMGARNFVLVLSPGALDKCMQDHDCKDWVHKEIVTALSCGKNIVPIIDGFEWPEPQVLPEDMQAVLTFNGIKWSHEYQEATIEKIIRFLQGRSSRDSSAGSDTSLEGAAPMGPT

COCCOC(=O)C1=C(C)NC(C)=C(C(=O)OC(C)C)C1c1cccc([N+](=O)[O-])c1 (centres undefined)
1.07: normalised cell number [11, 19]
inactive: nuclear beta-catenin stimulation ([1]; at 10 µM) -0.6% | insulin secretion stimulation [2] -0.5% | viability decrease [3] 46.2% | tube area decrease [4] -1.2% | GLP1 secretion stimulation [5] -0.1% | viability decrease (inhibition) [8] 27.1% | inhibition [9] 2.88% | mean signal [10] 225 | red/green cell ratio (normalised) [11] 1.09 | z-score [12, 21] -0.249 and 1.31 and 0.763 | remaining NAD [13] 10 nM | luciferase signal [14] 48 AU | log fold change Tl+ flux [15] -0.0169 | log fold change Tl+ flux [16] 0.0464
1.17: normalised cell number [11, 20]
active: inhibition of viability [6] 77.9% | viability decrease (inhibition) [7] 55.7% | log fold change Tl+ flux [17] -0.122
-0.137 and 1.51 and 1.35: z-score [12, 22]
1.2%: nuclear beta-catenin stimulation ([1]; stimulation, at 2 µM)

O=c1[nH]cnc2[nH]ncc12
1.06: normalised cell number [11, 19]
1%: nuclear beta-catenin stimulation ([1]; stimulation, at 2 µM)
inactive: nuclear beta-catenin stimulation ([1]; at 10 µM) -0.8% | insulin secretion stimulation [2] -2.4% | viability decrease [3] 3.7% | tube area decrease [4] -6.1% | GLP1 secretion stimulation [5] 0.1% | inhibition of viability [6] 2.7% | viability decrease (inhibition) [7] 25% | viability decrease (inhibition) [8] -0.95% | inhibition [9] 10.8% | mean signal [10] 267 | red/green cell ratio (normalised) [11] 1.08 | z-score [12, 21] 0.356 and -0.148 and 0.116 | viability ([18]; at 0.000305 µM, OCI-C5x cells, with rucaparib 10 µM, 100% = cells with rucaparib alone) 116% | viability ([18]; at 0.000305 µM, OCI-C5x cells, without rucaparib) 122% | viability ([18]; at 0.000305 µM, OCI-P5x cells, with rucaparib 20 µM, 100% = cells with rucaparib alone) 106% | viability ([18]; at 0.000305 µM, OCI-P5x cells, without rucaparib) 127% | viability ([18]; at 0.00122 µM, OCI-C5x cells, with rucaparib 10 µM, 100% = cells with rucaparib alone) 124% | viability ([18]; at 0.00122 µM, OCI-C5x cells, without rucaparib) 130% | viability ([18]; at 0.00122 µM, OCI-P5x cells, with rucaparib 20 µM, 100% = cells with rucaparib alone) 105% | viability ([18]; at 0.00122 µM, OCI-P5x cells, without rucaparib) 118% | viability ([18]; at 0.00488 µM, OCI-C5x cells, with rucaparib 10 µM, 100% = cells with rucaparib alone) 118% | viability ([18]; at 0.00488 µM, OCI-C5x cells, without rucaparib) 125% | viability ([18]; at 0.00488 µM, OCI-P5x cells, without rucaparib) 111% | viability ([18]; at 0.0195 µM, OCI-C5x cells, with rucaparib 10 µM, 100% = cells with rucaparib alone) 114% | viability ([18]; at 0.0195 µM, OCI-C5x cells, without rucaparib) 121% | viability ([18]; at 0.0195 µM, OCI-P5x cells, with rucaparib 20 µM, 100% = cells with rucaparib alone) 104% | viability ([18]; at 0.0195 µM, OCI-P5x cells, without rucaparib) 114% | viability ([18]; at 0.0781 µM, OCI-C5x cells, with rucaparib 10 µM, 100% = cells with rucaparib alone) 117% | viability ([18]; at 0.0781 µM, OCI-C5x cells, without rucaparib) 124% | viability ([18]; at 0.0781 µM, OCI-P5x cells, without rucaparib) 105% | viability ([18]; at 0.313 µM, OCI-C5x cells, with rucaparib 10 µM, 100% = cells with rucaparib alone) 113% | viability ([18]; at 0.313 µM, OCI-C5x cells, without rucaparib) 117% | viability ([18]; at 0.313 µM, OCI-P5x cells, with rucaparib 20 µM, 100% = cells with rucaparib alone) 102% | viability ([18]; at 0.313 µM, OCI-P5x cells, without rucaparib) 105% | viability ([18]; at 1.25 µM, OCI-C5x cells, with rucaparib 10 µM, 100% = cells with rucaparib alone) 122% | viability ([18]; at 1.25 µM, OCI-C5x cells, without rucaparib) 114% | viability ([18]; at 1.25 µM, OCI-P5x cells, without rucaparib) 105% | viability ([18]; at 5 µM, OCI-C5x cells, with rucaparib 10 µM, 100% = cells with rucaparib alone) 111% | viability ([18]; at 5 µM, OCI-C5x cells, without rucaparib) 109% | remaining NAD [13] 10 nM | luciferase signal [14] 36 AU | log fold change Tl+ flux [15] 0.0236 | log fold change Tl+ flux [16] 0.000941 | log fold change Tl+ flux [17] -0.00565
active: viability ([18]; at 0.00488 µM, OCI-P5x cells, with rucaparib 20 µM, 100% = cells with rucaparib alone) 98.6% | viability ([18]; at 0.0781 µM, OCI-P5x cells, with rucaparib 20 µM, 100% = cells with rucaparib alone) 99.6% | viability ([18]; at 1.25 µM, OCI-P5x cells, with rucaparib 20 µM, 100% = cells with rucaparib alone) 91.4% | viability ([18]; at 5 µM, OCI-P5x cells, with rucaparib 20 µM, 100% = cells with rucaparib alone) 91.3% | viability ([18]; at 5 µM, OCI-P5x cells, without rucaparib) 98%
-0.183 and 0.499 and -0.321: z-score [12, 22]
1.15: normalised cell number [11, 20]
